# According to PubChem BioAssay:
# The source made the active and inactive calls. Unless noted, the rule behind the calls is not given here.
# Tests used:
# [1] = system: Wnt5a (protein binding on small-molecule microarray); test: small molecules binding Wnt5a protein – biophysical, small-molecule microarray, 635/667 nm fluorescence, primary screen (AID 1142); conditions: 635 nm fluorescence, higher = more signal;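 note: fluorescence read at 667 nm with signal to noise per printed feature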
# [2] = ATP-based viability of Huh7 replicon cells – cell-based, CellTiter-Glo luminescence, basal, 48 h, cytotoxicity control for HCV replication inhibitor project, primary screen (AID 1143); conditions: higher = more signal, called active from +8 up or from −8 down;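 note: Huh7 hepatoma cells carrying a hepatitis C replication reporter with no stimulus; test concentration not given here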
# [3] = Pseudomonas biofilm growth suppression – PAO1 strain, BacTiter-Glo luminescence, LB-PBS, primary screen (AID 1144); conditions: P. aeruginosa PAO1 biofilm, 12 h, higher = more signal
# [4] = basal CRE-LacZ reporter activity in PC12 – cell-based, unstimulated, primary screen (AID 1145); conditions: no forskolin, luminescence, 4.5 h, higher = more signal, called active from +8 up or from −8 down
# [5] = forskolin-driven CRE-LacZ activity in PC12 – cell-based, CRE-LacZ reporter, forskolin-stimulated, primary screen (AID 1146); conditions: luminescence, 4.5 h, higher = more signal, called active from +8 up or from −8 down;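 note: PC12 cells with 6xCRE LacZ reporter stimulated by forskolin 10 µM; beta-galactosidase reporter signal reflecting CREB driven transcription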
# [6] = molecular target: Streptavidin (Streptomyces avidinii) (UniProt P22629); test: compounds binding control protein streptavidin – biophysical, small-molecule microarray, 635/667 nm fluorescence, artefact control for SMM compound annotation, primary screen (AID 1147); conditions: higher = more signal;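 note: signal reflects streptavidin binding to arrayed compounds as a control protein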
# [7] = probe aInhba binding on compound microarray – biochemical, small-molecule microarray, 635/667 nm fluorescence, primary screen (AID 1148); conditions: higher = more signal;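 note: score merges 667nm spot fluorescence with signal-to-noise for antibody binding to printed compounds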
# [8] = molecular target: Torsin-1A (Homo sapiens) (UniProt O14656); test: TOR1A wild-type binding on microarray – cell lysate, small-molecule microarray, lysate, 635/667 nm, primary screen (AID 1149); conditions: COS7 hTOR1A-WT lysate, 635 nm fluorescence, higher = more signal
# [9] = molecular target: Torsin-1A (Homo sapiens) (UniProt O14656); test: torsin A mutant lysate binding on microarrays – cell lysate, small-molecule microarray, COS7 lysate, 635/667 nm fluorescence, primary screen (AID 1150); conditions: COS7 hTOR1A mutant lysate, 635 nm fluorescence, higher = more signal;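 note: score pools 667 nm emission and signal to noise measuring lysate protein binding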
# [10] = system: Sonic hedgehog protein (Shh); test: Sonic hedgehog microarray binding compounds – biochemical, small-molecule microarray, 635/667 nm fluorescence, primary screen (AID 1151); conditions: 635 nm fluorescence, higher = more signal;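 note: Shh protein binding to compounds spotted on small-molecule microarray slides; score combines spot fluorescence intensity with signal-to-noise across triplicate slides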
# [11] = optical density shifts of acrAB sulA E. coli – strain DRC41, OD650, 48 h, E. coli filamentation inducer project, primary screen (AID 1152); conditions: higher = more signal, called active from +8 up or from −8 down;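 note: E. coli MC1000 strain DRC41 lacking acrAB efflux pump and sulA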
# [12] = probe aLefty1 binding on compound microarray – biochemical, small-molecule microarray, 635/667 nm fluorescence, primary screen (AID 1153); conditions: higher = more signal;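 note: score merges spot fluorescence with signal-to-noise ratio from the scanned slide images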
# [13] = plasmodial surface anion channel blockers, osmotic lysis – cell-based, P. falciparum Indochina, OD700, 1 h, primary screen (AID 1154); conditions: P. falciparum Indochina infected RBC osmotic lysis, higher = more signal, called active from +8 up or from −8 down
# [14] = plasmodial surface anion channel blockers, osmotic lysis – cell-based, P. falciparum Indochina, OD700, 2 h, primary screen (AID 1155);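 note: lysis reports solute entry through the parasite surface anion channel PSAC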; conditions: P. falciparum Indochina infected erythrocytes, higher = more signal, called active from +8 up or from −8 down
# [15] = changes in parasitized red cell lysis, either direction – P. falciparum Indochina, OD700, 3 h, PSAC antagonist project, primary screen (AID 1156); conditions: P. falciparum-infected erythrocytes, osmotic lysis, higher = more signal, called active from +8 up or from −8 down
# [16] = plasmodial surface anion channel blockers, osmotic lysis – cell-based, P. falciparum Indochina, OD700, 18 h, primary screen (AID 1157); conditions: P. falciparum Indochina infected erythrocytes, osmotic lysis OD700, 18 h; higher = more signal, called active from +8 up or from −8 down
# [17] = S6 kinase pathway phospho-S6 level changes – cell-based, A549, cytoblot, luminescence, serum-stimulated, primary screen (AID 1158); conditions: 5 h, higher = more signal;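 note: serum-stimulated A549 lung adenocarcinoma cells; signal is phosphorylated S6 detected by cytoblot immunostaining with HRP secondary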
# [18] = molecular target: NADPH oxidase 2 (Homo sapiens) (UniProt P04839); test: compounds shifting NOX2 Amplex Red fluorescence – cell-based, HEK293-NOX2, PMA-stimulated, NOX inhibitor project, primary screen (AID 1159); conditions: 45 min, higher = more signal, called active from +8 up or from −8 down; note: test concentration not given here
# [19] = molecular target: NADPH oxidase 4 (Homo sapiens) (UniProt Q9NPH5); test: compounds shifting NOX4 Amplex Red fluorescence – cell-based, HEK293-NOX4, tetracycline-induced, NOX inhibitor project, primary screen (AID 1160); conditions: HEK293-NOX4, Amplex Red H2O2 fluorescence, 45 min; higher = more signal, called active from +8 up or from −8 down
# [20] = molecular target: NADPH oxidase 5 (Homo sapiens) (UniProt Q96PH1); test: compounds shifting NOX5 Amplex Red fluorescence – cell-based, HEK293-NOX5, NOX inhibitor project, primary screen (AID 1161); conditions: HEK293-NOX5, ionomycin, 45 min, higher = more signal
# Chain of NADPH oxidase 5 (Homo sapiens) (Q96PH1 whole entry, looked up): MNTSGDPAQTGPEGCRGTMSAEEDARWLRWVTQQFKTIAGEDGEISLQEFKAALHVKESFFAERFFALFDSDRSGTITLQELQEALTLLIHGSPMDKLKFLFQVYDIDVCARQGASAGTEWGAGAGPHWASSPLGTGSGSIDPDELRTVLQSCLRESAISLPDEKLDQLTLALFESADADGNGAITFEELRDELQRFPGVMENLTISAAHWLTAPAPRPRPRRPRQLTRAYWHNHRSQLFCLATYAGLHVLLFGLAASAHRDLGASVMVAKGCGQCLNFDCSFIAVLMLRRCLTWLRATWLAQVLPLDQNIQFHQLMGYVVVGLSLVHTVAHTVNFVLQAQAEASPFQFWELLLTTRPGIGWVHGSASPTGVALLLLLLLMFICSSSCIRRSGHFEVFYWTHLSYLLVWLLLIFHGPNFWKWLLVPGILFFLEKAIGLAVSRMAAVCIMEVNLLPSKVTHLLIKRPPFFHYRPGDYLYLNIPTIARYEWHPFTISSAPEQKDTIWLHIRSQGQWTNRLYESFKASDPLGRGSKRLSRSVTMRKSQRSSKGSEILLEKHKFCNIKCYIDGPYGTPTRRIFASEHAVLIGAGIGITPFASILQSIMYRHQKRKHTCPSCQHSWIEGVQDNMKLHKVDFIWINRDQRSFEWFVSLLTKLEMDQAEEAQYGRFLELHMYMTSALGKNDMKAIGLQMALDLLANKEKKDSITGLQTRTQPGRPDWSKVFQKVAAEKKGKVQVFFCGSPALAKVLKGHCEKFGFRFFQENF
# Chain of Streptavidin (Streptomyces avidinii) (P22629 whole entry, looked up): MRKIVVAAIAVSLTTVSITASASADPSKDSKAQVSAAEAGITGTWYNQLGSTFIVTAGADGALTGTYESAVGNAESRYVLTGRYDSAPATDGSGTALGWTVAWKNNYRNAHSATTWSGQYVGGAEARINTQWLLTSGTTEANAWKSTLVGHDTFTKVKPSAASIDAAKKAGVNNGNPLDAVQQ
# Chain of NADPH oxidase 2 (Homo sapiens) (P04839 whole entry, looked up): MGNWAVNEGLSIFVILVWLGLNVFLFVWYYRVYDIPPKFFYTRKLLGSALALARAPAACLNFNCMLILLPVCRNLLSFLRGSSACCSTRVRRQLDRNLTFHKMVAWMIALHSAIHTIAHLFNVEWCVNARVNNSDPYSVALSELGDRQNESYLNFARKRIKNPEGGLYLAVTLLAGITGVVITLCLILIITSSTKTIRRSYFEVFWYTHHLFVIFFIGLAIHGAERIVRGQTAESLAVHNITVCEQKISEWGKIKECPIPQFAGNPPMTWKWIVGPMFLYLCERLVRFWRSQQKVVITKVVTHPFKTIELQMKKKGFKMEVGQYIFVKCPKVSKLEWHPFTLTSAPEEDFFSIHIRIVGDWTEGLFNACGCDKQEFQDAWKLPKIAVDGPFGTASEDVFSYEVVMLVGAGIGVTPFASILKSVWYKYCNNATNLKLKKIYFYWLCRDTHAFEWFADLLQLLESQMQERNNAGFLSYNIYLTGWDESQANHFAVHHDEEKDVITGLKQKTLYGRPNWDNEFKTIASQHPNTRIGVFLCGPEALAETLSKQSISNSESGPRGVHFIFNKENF
# Chain of NADPH oxidase 4 (Homo sapiens) (Q9NPH5 whole entry, looked up): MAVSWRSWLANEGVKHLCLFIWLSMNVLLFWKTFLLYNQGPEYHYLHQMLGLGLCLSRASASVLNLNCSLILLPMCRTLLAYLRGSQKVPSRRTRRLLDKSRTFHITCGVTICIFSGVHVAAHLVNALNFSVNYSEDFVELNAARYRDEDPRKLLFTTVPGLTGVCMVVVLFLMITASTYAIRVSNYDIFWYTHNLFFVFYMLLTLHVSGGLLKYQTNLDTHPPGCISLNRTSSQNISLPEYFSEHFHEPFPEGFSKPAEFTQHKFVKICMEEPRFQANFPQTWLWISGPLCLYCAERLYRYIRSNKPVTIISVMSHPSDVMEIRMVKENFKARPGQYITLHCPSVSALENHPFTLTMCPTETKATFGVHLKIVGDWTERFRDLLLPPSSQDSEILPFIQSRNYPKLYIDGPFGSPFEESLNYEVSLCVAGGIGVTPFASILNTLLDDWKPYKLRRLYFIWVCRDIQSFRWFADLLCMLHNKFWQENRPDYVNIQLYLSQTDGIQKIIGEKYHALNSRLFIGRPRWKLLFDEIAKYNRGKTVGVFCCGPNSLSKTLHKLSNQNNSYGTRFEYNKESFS
# Chain of Torsin-1A (Homo sapiens) (O14656 whole entry, looked up): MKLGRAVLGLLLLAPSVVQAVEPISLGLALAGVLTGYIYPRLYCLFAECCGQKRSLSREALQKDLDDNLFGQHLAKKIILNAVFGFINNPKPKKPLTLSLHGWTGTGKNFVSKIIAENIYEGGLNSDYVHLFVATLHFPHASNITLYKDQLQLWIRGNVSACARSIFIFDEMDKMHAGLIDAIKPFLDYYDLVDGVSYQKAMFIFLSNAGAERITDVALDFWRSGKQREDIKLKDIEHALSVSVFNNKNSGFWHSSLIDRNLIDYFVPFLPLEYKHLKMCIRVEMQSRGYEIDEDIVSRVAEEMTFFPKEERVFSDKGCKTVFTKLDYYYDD
Compound,composite z-score [1],z-score [2],z-score [3],z-score [4],z-score [5],composite z-score [6],composite z-score [7],composite z-score [8],composite z-score [9],composite z-score [10],z-score [11],composite z-score [12],z-score [13],z-score [14],z-score [15],z-score [16],z-score [17],z-score [18],z-score [19],z-score [20]
NC(=O)NCC#Cc1ccc2c(c1)[C@]1(C(=O)N2)[C@H](C(=O)NC[C@H](O)c2ccccc2)[C@H]2C(=O)O[C@H](c3ccccc3)[C@H](c3ccccc3)N2[C@@H]1c1ccccc1OCCO,-0.0335,-4.25 (inactive),-1.09 (inactive),-0.0246 (inactive),-0.304 (inactive),-0.0692,0.0471,-1.05,0.92,1.82,2.23 (inactive),0.157,1.15 (inactive),-0.658 (inactive),0.0336 (inactive),-2.16 (inactive),1.5,0.121 (inactive),-1.95 (inactive),-1.81
C=CCC(OC(C)=O)[C@@H]1[C@@H](N(Cc2cc3ccccc3o2)C(=O)c2cccc3ccccc23)c2cc(OCCCO)ccc2N1C(=O)Cc1ccc2ccccc2c1 (stereo not given in full),0.0744,-1.62 (inactive),0.303 (inactive),0.992 (inactive),-0.333 (inactive),0.435,-0.0589,-0.213,-0.146,0.191,-0.288 (inactive),-0.0547,2.06 (inactive),0.231 (inactive),-0.336 (inactive),0.332 (inactive),0.778,0.39 (inactive),-1.46 (inactive),-2.19
C=C[C@H](C)[C@H](OC(=O)Nc1ccc(OC)cc1)c1ccc(O)c2ccccc12,0.107,-3.55 (inactive),-0.156 (inactive),0.236 (inactive),0.544 (inactive),-0.199,-0.128,0.822,0.16,0.9,-0.222 (inactive),0.0313,1.71 (inactive),0.435 (inactive),-0.554 (inactive),-0.187 (inactive),0.486,-5.39 (inactive),-1.77 (inactive),-0.256
O=C(N1CCCCC1)[C@]1(CCS(=O)(=O)c2ccccc2)N=C(c2ccc(OCCCO)cc2)O[C@@H]1c1ccccc1,0.497,-5.48 (inactive),0.13 (inactive),1.16 (inactive),-0.526 (inactive),0.721,0.461,0.608,0.885,0.624,-0.725 (inactive),1.17,27.2 (active),19.5 (active),2.02 (inactive),-0.192 (inactive),1.54,-2.96 (inactive),-1.7 (inactive),-1.94
CCCCN1CC=CC23O[C@@H]4C=CCCOC(=O)C4[C@H]2C(=O)N(CCCO)[C@@H]3C1=O (stereo not given in full),-0.148,-2.05 (inactive),-1.19 (inactive),-0.484 (inactive),0.46 (inactive),-0.614,-0.176,-0.387,-0.954,-0.278,0.62 (inactive),-0.321,0.158 (inactive),-1.01 (inactive),0.224 (inactive),-1.34 (inactive),0.243,-0.168 (inactive),-1.73 (inactive),-1.34
C=CCN1C(=O)[C@@]2(O[C@@H](CCO)[C@H]([Si](C)(C)c3ccc(OC)cc3)[C@H]2C)c2cc(NC(C)=O)ccc21,0.303,-4.72 (inactive),0.445 (inactive),7.68 (inactive),0.766 (inactive),-0.0236,0.0982,0.31,0.364,1.85,-0.149 (inactive),0.0429,23.7 (active),8.14 (active),0.502 (inactive),1.26 (inactive),0.0792,-1.07 (inactive),-0.0526 (inactive),-0.391
COc1ccc([Si](C)(C)[C@H]2[C@H](CC(=O)N(CCO)Cc3ccccc3)O[C@@]3(C(=O)N(Cc4cccc(N5C(=O)c6cccc7cccc5c67)c4)c4ccccc43)[C@@H]2C)cc1,0.353,-4.87 (inactive),-0.188 (inactive),1.09 (inactive),-1.14 (inactive),0.544,-0.101,0.871,0.27,1.61,1.33 (inactive),-0.0507,13.2 (active),0.787 (inactive),-0.924 (inactive),-0.34 (inactive),2.67,0.38 (inactive),0.39 (inactive),1.83
CCN(CC)c1ccc(N2CC=CC34O[C@@H]5/C=C\CCCOC(=O)C5[C@H]3C(=O)N(CCCO)[C@@H]4C2=O)cc1 (stereo not given in full),-0.674,0.273 (inactive),2.24 (inactive),-0.212 (inactive),-0.473 (inactive),-1.12,-0.157,-1.94,-1.45,-0.18,-0.522 (inactive),0.235,1.78 (inactive),0.225 (inactive),-0.462 (inactive),0.308 (inactive),-0.219,0.024 (inactive),0.558 (inactive),0.931
O=c1cccc(-c2cccc3ccccc23)o1,-0.0859,-0.779 (inactive),-0.469 (inactive),0.182 (inactive),0.092 (inactive),0.112,-0.0471,0.272,-0.0514,-0.343,0.109 (inactive),0.106,6.68 (inactive),1.37 (inactive),-0.276 (inactive),0.832 (inactive),-0.312,-0.112 (inactive),-2.39 (inactive),-0.0533
[N-]=[N+]=NCc1ccccc1C[C@]1(C(N)=O)N=C(c2ccc(OCCCO)cc2)O[C@H]1c1ccccc1N=[N+]=[N-],0.451,-1.84 (inactive),-0.43 (inactive),-0.254 (inactive),0.248 (inactive),0.978,0.0906,0.0331,0.652,-0.413,0.125 (inactive),0.588,34.1 (active),32.7 (active),2.52 (inactive),3.39 (inactive),-0.59,-3.15 (inactive),-0.457 (inactive),-2.02
COCC1=C([C@H](O)CCc2ccccc2)[C@H](CO)[C@@H]2C(=O)N(Cc3ccccc3)C(=O)[C@@H]2C1,0.0713,-0.979 (inactive),-0.771 (inactive),0.586 (inactive),-0.0417 (inactive),-0.0218,-0.0759,-0.305,0.767,1.03,1.72 (inactive),-0.194,15.3 (active),2.04 (inactive),0.23 (inactive),0.477 (inactive),0.24,-0.543 (inactive),0.21 (inactive),-0.0312
C=C(COC)/C(=C/C[C@H](OC(C)=O)c1ccccc1OCCO)c1cnc2ccccc2c1,0.704,-0.0339 (inactive),-0.543 (inactive),0.131 (inactive),0.128 (inactive),0.351,0.0183,0.0548,0.794,1.65,-0.0836 (inactive),-0.0779,16.9 (active),2.74 (inactive),0.661 (inactive),0.799 (inactive),-0.177,-1.79 (inactive),-0.0686 (inactive),-0.854
CN1C(=O)C2C(C1=O)C1C=C(c3ccc(CO)cc3)C2C(C2CC2)N1Cc1sc2ccccc2c1Cl (stereo not given),0.567,-3.96 (inactive),0.277 (inactive),2.75 (inactive),-0.825 (inactive),2.1,0.432,1.08,1.57,0.25,0.743 (inactive),0.146,20.7 (active),5.75 (inactive),0.713 (inactive),1.82 (inactive),0.0504,-3.97 (inactive),-0.852 (inactive),-3.7
CC(=O)NCCCC[C@@H]1NC(=O)[C@@H]2C[C@H](C(=O)NCCCCCC[N+](C)(C)C)[C@H](c3cccc(OCCO)c3)N2C1=O,0.505,-0.134 (inactive),-0.445 (inactive),-0.947 (inactive),-0.75 (inactive),-0.206,-0.0425,0.964,1.43,2.04,0.0924 (inactive),0.156,2.99 (inactive),0.591 (inactive),-0.956 (inactive),0.325 (inactive),-0.507,1.09 (inactive),0.91 (inactive),0.593
Cc1ccc(S(=O)(=O)N2CC(C(=O)O)=CCC2c2ccccc2)cc1 (stereo not given),-0.0669,0.0982 (inactive),-0.153 (inactive),-0.266 (inactive),0.222 (inactive),-0.134,-0.128,1.08,-0.307,-0.861,-1.24 (inactive),0.0717,1.17 (inactive),1.1 (inactive),1.13 (inactive),0.879 (inactive),-0.55,-0.363 (inactive),-1.02 (inactive),-1.02
CC(C)C(O)C1C=CC2C(=O)N(C)C(=O)C2N1N1CCCCC1 (stereo not given),-0.0226,0.788 (inactive),-0.775 (inactive),-0.133 (inactive),0.0399 (inactive),0.482,-0.0704,-0.0881,1.29,0.192,-1.77 (inactive),0.134,0.193 (inactive),1.22 (inactive),0.0667 (inactive),1 (inactive),-0.87,-0.569 (inactive),-0.278 (inactive),-1.52
C=C[C@@H](C)[C@@H](OC(=O)Nc1ccc(OC)cc1)c1ccc(O)c2ccccc12,-0.124,-5.48 (inactive),-0.901 (inactive),0.758 (inactive),0.999 (inactive),0.0646,-0.154,0.15,-0.0324,1.53,0.0598 (inactive),-0.0222,2.46 (inactive),0.661 (inactive),0.0162 (inactive),0.354 (inactive),0.382,-5.9 (inactive),-1.81 (inactive),-0.437
